The text below walks through data of PubChem BioAssay (NCATS).

SMILES strings stand for the structures. Results filed as inconclusive are left out. Entries that show only a call come without a potency. Calls of active or inactive are those of the source. Calls come from the whole dose curve; as a rule, active = well fitted inhibition curve with a large enough effect; inconclusive = small, poorly fitted or top-dose-only effect; inactive = flat fitted curve, though single readings scatter.

Sequence of Calcium and integrin-binding protein 1 (Homo sapiens) (Q99828 whole entry, looked up): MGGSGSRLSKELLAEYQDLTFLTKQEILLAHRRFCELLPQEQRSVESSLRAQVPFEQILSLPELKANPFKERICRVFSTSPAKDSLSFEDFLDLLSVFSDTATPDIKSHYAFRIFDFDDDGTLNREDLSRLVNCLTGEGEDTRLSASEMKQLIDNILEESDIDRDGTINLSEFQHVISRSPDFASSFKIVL

This test concerns the target Calcium and integrin-binding protein 1 (Homo sapiens) (UniProt Q99828). In words: Primary qHTS for Identification of Calcium Integrin Binding Protein 1 (CIB1) Competitor (AID 1508620). Note: top concentration of the series differs between compounds. Conditions: CIB1-GST / FITC-alphaIIb peptide fluorescence polarization; series mostly up to 114 µM. In short, it runs like this:
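Fluorescence polarization competition: GST-tagged CIB1 (1 uM final) preincubated with compound 15 min at room temperature, then FITC-labelled alphaIIb peptide (100 nM final) added. After 15 min at room temperature, polarization read at Ex 480/Em 540.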
Turning to `O=c1cc(N2CCOCC2)nc2c3ccccc3ccn12`, the Potency result is “inactive”.
On to `CC1(C)CC[C@]2(C(=O)O)CC[C@]3(C)C(=CCC4[C@@]5(C)C[C@@H](O)[C@H](O)C(CO)(CO)C5CC[C@]43C)C2[C@@H]1O` (some centres undefined), for which the Potency entry is “inactive”.
As for `CC(/C=C/C(=O)NO)=C\[C@@H](C)C(=O)c1ccc(N(C)C)cc1`, the Potency entry is “inactive”.
On the same count and under the same terms, the result for `CC1=C2C[C@@]3(C)C(CCC[C@@H]3C)C(O)C2OC1=O` (some centres undefined) reads “inactive”; that for `O=C(O)c1ccc(N2C(=O)/C(=C/c3ccc(-c4ccc([N+](=O)[O-])cc4)o3)C=C2c2ccccc2)cc1`, “inactive”.
On to `CC(=O)O[C@H]1CC(C)(C)CC2[C@]13CO[C@@]21CCC2[C@@]4(C)CC[C@H](O[C@@H]5OC[C@H](O[C@@H]6O[C@H](CO)[C@@H](O)[C@H](O)[C@H]6O[C@@H]6OC[C@@H](O[C@@H]7O[C@H](CO)[C@@H](O)[C@H](O)[C@H]7O)[C@H](O)[C@H]6O)[C@H](O)[C@H]5O[C@@H]5O[C@H](CO)[C@@H](O)[C@H](O)[C@H]5O)[C@@](C)(CO)C4CC[C@@]2(C)[C@]1(C)C[C@H]3O` (some centres undefined), for which the activity change, negative = inhibition is 3.35% [at 12.4 µM] (inactive).
As for `Nc1nc(NC2CC2)cc(-c2cccc(Cl)c2Cl)n1`, the Potency entry is “inactive”.
As to `COc1ccc(S(=O)(=O)Nc2cc(Cl)cc(Cl)c2OC)cc1N1CCNCC1`, the Potency result is “inactive”.
For the molecule `CC1(C=O)CCCC2(C)C1CCC13CC(CO)C(CCC12)C3` (centres undefined), the Potency entry was “inactive”.
With `CCN(CC)CCCCCCNc1cc(OC)cc2c(C)ccnc12`, the Potency entry was “inactive”.
For `O=C(O)C1=CO[C@@H](O[C@@H]2O[C@H](CO)[C@@H](O)[C@H](O)[C@H]2O)[C@@H]2C(CO)=CC[C@H]12`, the Potency result was “inactive”.
Still for that read-out and setting: the result for `Cn1ncc2cc(-c3cnc(N)c(Cl)c3N3CCC4(CCNC4=O)CC3)ccc21` reads “inactive”.
Still for that read-out and setting: the result for `C/C1=C\[C@@H](C)C[C@@H](C)[C@@H](Cc2cnco2)OC(=O)/C(C)=C/[C@@H](C)C[C@@H](C)[C@@H](Cc2cnco2)OC1=O` reads “inactive”.
For the molecule `O=C(Nc1cccc([N+](=O)[O-])c1)c1cccc(S(=O)(=O)N2CCCCCC2)c1`, the Potency entry was “inactive”.
Still for that read-out and setting: the entry for `CC1(C(=O)Nc2ccc(F)nc2)CCCN1c1nc(Nc2cc(C3CC3)[nH]n2)c2cccn2n1` (centres undefined) is “inactive”; for `C=C1CC[C@@H](O)[C@]2(C)C[C@H]3OC(=O)C(=C)[C@H]3CC12` (some centres undefined) it is “inactive”; for `CC(=O)O[C@H]1[C@@]2(O)C[C@H](C)[C@H](OC(=O)c3ccccc3)[C@@H]2[C@@H](OC(=O)CO)[C@]2(OC(C)=O)C[C@H]3C(=O)C(C)(C)C[C@@H]3[C@@]1(C)[C@H]2OC(C)=O` it is “inactive”.
For the molecule `CO[C@H]1[C@@H](O)[C@H](O[C@H]2CC[C@@]3(C)C(CCC4C3CC[C@]35COC6(COC(=O)C6)C3CCC45O)C2)O[C@@H](C)[C@@H]1OC1OC(CO)C(OC2OC(CO)C(O)C(O)C2O)C(O)C1O` (some centres undefined), the Potency entry was “inactive”.
Same read-out and setting: the entry for `CCC(C)/C=C(C)/C=C/C1=CC2=CC(=O)C3(C)OC(C)(O)C(C(=O)OC)C3C2=CO1` (centres undefined) is “inactive”.
Take `C=C1C(=O)O[C@@H]2C[C@H](C)[C@@H]3CC(=O)[C@H](O)[C@@]3(C)C[C@H]12`: the Potency result was “inactive”.
Still for that read-out and setting: the result for `CC(C)/C=C1\NC(=O)C(C(C)C)n2c1nc1ccccc1c2=O` (centres undefined) reads “inactive”; that for `COc1cc(NC(=O)c2cccc(-n3cc(NC(=O)Nc4cccc(C)c4)cn3)c2)cc(OC)c1OC`, “inactive”; that for `CC(C)NC(=O)N1CC[C@H](N=C2Nc3cc(F)ccc3N(CC(F)F)c3ccc(Cl)cc32)C1`, “inactive”.
Take `Cn1ncc(Cl)c1-c1cc(C(=O)N[C@H](CN)Cc2ccc(F)c(F)c2)sc1Cl`: the Potency entry was “inactive”.
On the same count and under the same terms, the result for `COc1cc2c(cc1OC)CN(C(=O)/C=C/c1c(-c3ccccc3)n(C)c3ncccc13)CC2` reads “inactive”.
With `CC(C)S(=O)(=O)NC[C@@H]1CC(c2ccc(N3CCCC3)c(F)c2)=NO1`, the Potency result was “inactive”.
Turning to `CCn1c(N)c(C(=O)NC)c(=O)c2ccc(C#CC(C)(O)COC)nc21` (centres undefined), the Potency entry is “inactive”.
For `C[C@H](Oc1cc(-c2cnn(C3CCNCC3)c2)cnc1N)c1c(Cl)ccc(F)c1Cl`, the Potency result is “inactive”.
On the same count and under the same terms, the result for `COc1ccc(N2CCN(C(=O)c3cc4c(s3)-c3ccccc3S(=O)(=O)C4)CC2)cc1` reads “inactive”.
On to `O=S(=O)(Nc1cc(Cl)c(Oc2cnc3ccccc3c2)c(Cl)c1)c1ccc(Cl)cc1Cl`, for which the Potency result was “inactive”.
In the case of `CN(C)c1ccnc2sc3c(=O)n(N4CCCCCC4)cnc3c12`, the Potency entry is “inactive”.
Same read-out and setting: the result for `COc1cc(N2CCOCC2)ccc1NC(=O)c1csc(-c2cccnc2)n1` reads “inactive”; that for `Cc1ccc(O)cc1Nc1ccnc(Nc2cccc(C(N)=O)c2)n1`, “inactive”.
For `C/C=C(\C)C(=O)OC1C(C)C2(O)C(C=C(CO)CC3(O)C(=O)C(C)=CC32)C2C(C)(C)C12OC(C)=O` (centres undefined), the Potency result is “inactive”.
Still for that read-out and setting: the result for `CCN1CCN(Cc2ccc(NC(=O)c3ccc(C)c(Oc4ncnc5[nH]c(C)cc45)c3)cc2C(F)(F)F)CC1` reads “inactive”; that for `C/C=C/C1=CC2=C(CO1)C(=O)C(C)(OC(=O)c1c(C)cc(O)cc1OC)C(O)C2` (centres undefined), “inactive”; that for `CCN(Cc1cc(Nc2nc(C)cn3c(-c4cn[nH]c4)cnc23)sn1)C(C)(C)CO`, “inactive”.
Same read-out and setting: the result for `CC(C)CCNC(=O)[C@H](CC(C)C)NC(=O)[C@H]1O[C@@H]1C(=O)O` reads “inactive”; that for `C/C=C\NC(=O)C1NC(=O)C(CC(N)=O)NC(=O)C(NC(=O)C(=O)C(C)CC)Cc2ccc(O)c(c2)-c2cccc3c2NC(=O)C3(O)C1O` (centres undefined), “inactive”.
